Source: PubChem (National Center for Advancing Translational Sciences (NCATS))
FLuc counter = firefly luciferase modulation, counter-screen for miR-21 project | AID 588342 | Potency, µM (highest dose often 57.5 µM), for inactives: top-dose activity change, negative = inhibition, actives largely listed as inhibitors | purified FLuc, Km substrates, luminescence inhibition | 6.9% of 360,000 active | P08659;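 also: plate controls were vehicle for no effect and reference inhibitor for full effect; nearly all actives have a fitted effect of over 55% in size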
Target sequence (P08659 whole entry, looked up): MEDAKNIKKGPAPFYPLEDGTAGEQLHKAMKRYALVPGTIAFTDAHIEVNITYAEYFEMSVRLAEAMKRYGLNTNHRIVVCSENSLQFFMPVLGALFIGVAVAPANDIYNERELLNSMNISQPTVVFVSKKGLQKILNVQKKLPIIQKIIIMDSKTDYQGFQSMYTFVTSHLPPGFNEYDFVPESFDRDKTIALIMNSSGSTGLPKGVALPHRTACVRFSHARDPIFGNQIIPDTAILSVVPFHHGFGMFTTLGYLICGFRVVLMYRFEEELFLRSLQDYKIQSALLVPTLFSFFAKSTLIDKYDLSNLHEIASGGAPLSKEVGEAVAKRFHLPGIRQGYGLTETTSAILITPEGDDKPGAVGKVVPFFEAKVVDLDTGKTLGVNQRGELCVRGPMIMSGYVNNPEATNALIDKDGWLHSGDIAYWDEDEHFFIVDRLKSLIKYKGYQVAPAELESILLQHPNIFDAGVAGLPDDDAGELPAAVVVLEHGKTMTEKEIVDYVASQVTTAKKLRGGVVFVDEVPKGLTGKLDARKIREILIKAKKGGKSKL
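Biochemical qHTS of compounds, final roughly 60 µM downward over six points, against 10 nM purified firefly luciferase using Km concentrations of substrates (10 uM D-luciferin, 10 uM ATP) in Tris acetate pH 7.5 buffer; luminescence output.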
ELG1 genotoxic = induces genotoxicity in HEK293T cells with luciferase-tagged ELG1; HEK293T ELG1-luciferase reporter, luminescence, 16 h; Potency, µM (highest dose often 46 µM), for the others: at the highest dose activity change, positive = activation, hits mostly activators; 1.3% of 330,000 active; also: % of control where 0% means no effect; nearly all actives have a fitted effect of over 60% in size
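After overnight (16 hr) compound treatment at 37 °C, ELG1-luciferase HEK293T cells were lysed with ONE-Glo; luminescence quantified 30 min later at room temperature.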
NPC1 promoter act = NPC1 promoter activation. 2.4% of 320,000 active. Potency, µM (titrated, usually from 9.22 µM), for the others: at the highest dose activation, hits mostly activators. Huh7 NPC1 promoter luciferase reporter, 24 h; also: % of control where 0% means no effect; nearly all actives have a fitted effect of over 60% in size
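Huh7 cells stably carrying NPC1 promoter–luciferase, plated in Opti-MEM with 10% FBS for 2 h, were exposed to compound in DMSO for 24 h at 37 °C; luciferase reagent was added for 10 min and luminescence read.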
SMN2 splice up = SMN2 splice variant enhancement. HEK293 SMN2-luciferase splicing reporter, luminescence, 30-36 h. Potency, µM (doses to about 46.1 µM), for inactives: at the highest dose activity change, positive = activation, hits mostly activators. 2.8% of 210,000 active; also: % of control where 0% means no effect; nearly all actives have a fitted effect of over 55% in size
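HEK293 cells carry an SMN2 […]–luciferase reporter in which exon 7 inclusion puts luciferase in frame. Cells were plated 10-12 h before compound addition, then incubated 30-36 h at 37C. ONE-Glo luminescence was read; sodium butyrate at 4.5 mM final served as control.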
Luc counter = counter-screen: inhibitors of Kinase-Glo firefly luciferase; Kinase-Glo luciferase, ATP luminescence, 8 min; Potency, µM (titrated, usually from 38.3 µM), without a hit: top-dose activity change, negative = inhibition, actives largely listed as inhibitors; 0.28% of 200,000 active; Q27757; also: % is scaled to controls: 0 for no effect and ±100 for the full control effect; nearly all actives have a fitted effect of over 60% in size
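Substrate mix (final 50 mM imidazole pH 7.2, 50 mM KCl, 7 mM MgCl2, 10 uM ATP, 0.01% Tween 20, 0.05% BSA) plus pin-tool compound, then Kinase-Glo detection mix; 8 min ambient, luminescence read.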
Rab9 promoter act = activators of Rab9 promoter | Huh7 Rab9 promoter-luciferase reporter, luminescence, 24 h | 2.8% of 320,000 active | AID 485297 | Potency, µM (series often up to 9.22 µM), for the others: at the top dose activation, negative = inhibition, hits mostly activators; also: % of control where 0% means no effect; nearly all actives have a fitted effect of over 60% in size
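Luminescence read-out: Huh7 cells stably expressing Rab9-luciferase, treated 24 h with compound at 37 °C, then lysed with luciferase reagent for 10 min at ambient before reading.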
An asterisk follows results filed as active; ? = inconclusive; · = no result given; [ ] = dose if it differs, or a comment. Compounds with a hit are over-represented: about 7.5% of the library has one in this group of screens. Calls follow the shape of the dose curve; as a rule, active = well fitted curve in the direction sought with a large enough effect; inconclusive = small, poorly fitted or top-dose-only effect, or another doubt; inactive = no such curve, though single readings can be large; an effect the other way counts as inactive or inconclusive. Potency is read from the fitted curve at half-maximal effect.

SMILES	FLuc counter	ELG1 genotoxic	NPC1 promoter act	SMN2 splice up	Luc counter	Rab9 promoter act
CCc1nn2c(=O)cc(COc3ccc(/C=C(\C#N)C(=O)Nc4ccc(C)cc4)cc3)nc2s1	-2%	·	·	-9%	·	·
COc1ccc(N2CCN(C(CNC(=O)C(=O)NCCc3ccccc3)c3cccnc3)CC2)cc1 (stereo not given)	-15%	·	·	·	·	·
COc1ccc(N/N=C/c2c(C(=O)O)ccc3ccccc23)cc1	9.5µM*	6%	-38%	·	·	-38%
O=C(NC(=O)c1ccccc1)C1=C(N2CCCC2)COC1=O	?	?	2.2µM*	·	·	1.3µM*
C=CCNc1nc(-c2ccc(OC)cc2OC)cs1	12µM*	?	2.8µM*	?	0%	3.2µM*
CCCOc1ccccc1C(=O)Nc1ccc(-c2nc3ccc(C)cc3s2)cc1	4.8µM*	·	·	13µM*	·	·
COc1ccccc1NC(=O)CSc1nc2nc(C)cc(C)c2c(=O)[nH]1	-1%	17%	-2%	3.5µM*	4%	-3%
Cc1ccc(-c2oc3ccccc3c(=O)c2O)cc1	?	23µM*	25%	6%	-3%	27%
O=C1NN(c2ccccc2)C(=O)/C1=C/c1ccc(-c2ccc(C(=O)O)cc2)o1	21µM*	-2%	11%	·	·	15%
Oc1ccccc1CNc1cnc2ccccc2c1	11µM*	?	?	?	1%	?
CCOC(=O)c1ccc2nc(C)c3c(c2c1)OC(C)C3 (stereo not given)	3%	10%	-3%	-12%	-3%	1%
Nc1ccccc1Nc1ccccc1	-6%	-10%	-5%	16%	4%	0%[1.84 µM]
COc1ccc(OCC(=O)Nc2ccc3c(c2)OCO3)cc1	?	22%	11%	·	·	14%
O=C(CC1CCCC1)Nc1ccc(Br)cc1	17µM*	?	?	·	·	?
O=C(COC(=O)CC1CCCC1)Nc1ccc(Cl)cc1	30µM*	-5%	2%	·	·	-1%
COc1ccc(/C=C/C(=O)NC(=S)Nc2ccc(Br)cn2)cc1	-15%	15%	17%	·	·	18%
CCCCN(CCCC)CCNC(=O)c1cc(=O)[nH]c2ccc(S(=O)(=O)N3CCCCCC3)cc12	-3%	·	·	·	·	·
CCOC(=O)CN1N=C(/C=C/c2ccc(C)cc2)CCC1=O	?	4%	1%	9%	-2%	-5%
COc1ccc(C2=NCC(CSc3nccc(=O)[nH]3)S2)cc1 (stereo not given)	19µM*	4%	2%	8%	-3%	-1%
COc1ccc(-c2cc(C(F)(F)F)nc(SCC(=O)NCc3ccco3)n2)cc1OC	-7%	6%	4%	2%	-3%	0%
COC(=O)c1c(-c2ccccc2OC)sc2cc3c(cc12)OCO3	·	0%	·	·	·	·
CCOc1c2ccoc2nc2c(OC)c(OC)ccc12	21µM*	?	14%	·	·	21%
CC(CNC(=O)CN1C(=O)COc2ccc(S(=O)(=O)N3CCCCCC3)cc21)c1ccccc1 (stereo not given)	-9%	·	·	·	·	·
CCOc1ccccc1NC(=O)Nc1cccc(C(C)=O)c1	24µM*	14%	-2%	-1%	10%	7%
COC(=O)Cc1c(C)c2ccc(OC(C)C)cc2oc1=O	15µM*	18%	?	·	·	3.2µM*
SMILES	FLuc counter	ELG1 genotoxic	NPC1 promoter act	SMN2 splice up	Luc counter	Rab9 promoter act
Cc1cc(C(=O)COC(=O)c2nc3nccc(C)n3n2)c(C)n1CC1CCCO1 (stereo not given)	-16%	2%	8%	-21%	1%	-6%
COCCn1c(C)cc(C(=O)COC(=O)CNC(=O)c2ccccc2)c1C	?	11%	-2%	3%	3%	-4%
CCN1/C(=C/C=C/C=C/c2sc3ccccc3[n+]2CC)Sc2ccccc21	15µM*	-8%	-38%	-90%	?	-32%
Cc1occc1C(=O)Nc1cccc(C(=O)NCc2ccccc2)c1	1%	-4%	-1%	-8%	4%	-8%
COc1cc(C2NC(=O)C(C#N)=C(S)N2c2ccc(C)cc2)ccc1OC(C)C (stereo not given)	15µM*	?	1%	-31%	2%	0%
O=C(CC(=O)Nc1ccccc1F)Nc1ccccc1F	-9%	2%	0%	·	·	-4%
COc1ccc(NC(=O)c2ccc(C)cc2)c(OC)c1	5.4µM*	?	?	18µM*	-2%	?
COCCCNC(=O)Cn1c(=O)n(Cc2ccc(C(=O)NCc3ccc(C)cc3)cc2)c(=O)c2ccccc21	5%	·	·	17%	·	·
COc1ccccc1NC(=O)CSc1nnc(-c2ccc(C)cc2)o1	-11%	?	1.6µM*	2.5µM*	-2%	1.3µM*
COCCNC(=O)C(c1ccc(Cl)cc1)N(CCOC)C(=O)CCC(=O)Nc1nccs1 (stereo not given)	2%	1%	-1%	2%	2%	-5%
COc1ccc(OC)c(NC(=O)c2ccc3c(Cl)c4c(nc3c2)CCCC4)c1	-19%	·	·	12%	·	·
O=C(Cc1ccc(Br)cc1)N/N=C/c1ccc(-c2cccc(C(=O)O)c2)o1	?	2%	2%	·	·	1%
CC(C)(C)c1nc(NC(=O)Nc2ccccc2)sc1Br	19µM*	-5%	28%	-3%	0%	?
C/C(=N\Nc1ccccn1)c1ccc(N2CCOCC2)cc1	13µM*	?	?	14µM*	1%	2.2µM*
CC[N+](CC)(CC)CC(=O)Nc1ccc(SC(F)F)cc1	-2%	-1%	-7%	1%	-1%	0%
O=C(c1cc(-c2ccccc2O)on1)N1CCCCCC1	11µM*	23µM*	?	·	·	?
NS(=O)(=O)c1ccc(NC(=O)c2csnn2)cc1	-13%	·	·	·	·	·
Cc1cc(C)cc(NC(=O)Cn2cc3c(n2)CCCCC3)c1	0%	-3%	4%	5%	4%	13%
Cc1ccsc1/C=N/Nc1cccc(C(=O)O)c1	0.11µM*	?	3.2µM*	0.1µM*	-26%	0.0032µM*
CC(=O)N1CCc2cc(NC(=O)c3ccc(C)cc3)ccc21	3.8µM*	?	?	11µM*	-2%	0.56µM*
O=C(/C=C/c1ccc2c(c1)OCO2)c1ccc(F)cc1	4.3µM*	9%	1%	2%	-13%	4%
Cc1ccc(-c2nn(-c3cccc(F)c3)cc2CN2CCN(c3ccccn3)CC2)o1	?	-9%	-1%	·	0%	-16%
CCOc1ccc2nc(NC(=O)Nc3cccs3)sc2c1	0.76µM*	2.6µM*	?	2.8µM*	-5%	1.6µM*
Cc1nc2cc(-c3ccccc3)sc2c(=O)n1N	0.67µM*	-21%	?	1.4µM*	2.2µM*	?
